Consider 26 compounds from PubChem BioAssay AID1117290 (Broad Institute, 2014).

The structures appear in SMILES notation. Measured potencies and affinities stand elsewhere. The source made the active and inactive calls.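 How the source made its calls: active means every replicate test called active, each showing a drop in signal with a fitted potency within twice the top tested dose; inconclusive means tests disagree, or fits are weak, flat midrange or poor; inactive means every test flat, rising or fitted past the limit.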

This assay is described as follows: lung carcinoma cell viability loss – CellTiter-Glo luminescence, dry powder, set 18, cytotoxicity control, dose response (AID 1117290). To be noted: A549 viability, CellTiter-Glo ATP luminescence, 72 h; series mostly up to 26 µM. A general note: In ATP-based viability assays light output follows the ATP content of the culture.
With `Cc1ccc(NC(=O)NC2(C(=O)N3CCOCC3)CCCCC2)cc1`, the compound was called inactive.

Consider `CC(=O)N1CCN(C(=O)C2CCCN2C(=O)Nc2ccc(C)cc2)CC1` (stereo unspecified), for which the call was inactive.

As for `N#Cc1ccc(S(=O)(=O)Nc2cc(C(F)(F)F)ccc2N2CCCCC2)cc1`, the call was inactive.

Regarding `CC(=O)N1CCN(C(=O)CNC(=O)Nc2ccc(C)cc2)CC1`, the outcome was inactive.

Regarding `NC(=NCCc1c[nH]c2ccccc12)NS(=O)(=O)c1cc(F)ccc1F`, the call was inactive.

Regarding `COc1ccc(C(=O)Nc2cc(C(F)(F)F)ccc2N2CCCCC2)cc1S(=O)(=O)O`, the call was inactive.

In the case of `COc1ccc(C(=O)Nc2cc(C(F)(F)F)ccc2N2CCCC2)cc1S(=O)(=O)O`, the compound was called inactive.

Regarding `COc1cccc(NC(=O)NC2(C(=O)N3CCN(C(C)=O)CC3)CCCCC2)c1`, the compound was classed as inactive.

Consider `CC(=O)N1CCN(C(=O)C2(NC(=O)NC(C)(C)C)CCCCC2)CC1`, for which the result was inactive.

For the compound `O=[N+]([O-])c1cccc(S(=O)(=O)Nc2cc(C(F)(F)F)ccc2N2CCCCC2)c1`, the compound was called inactive.

Take `CC(=O)N1CCN(C(=O)C2(NC(=O)Nc3ccc(C(C)C)cc3)CCCC2)CC1`: the compound was classed as inactive.

As for `O=S(=O)(Nc1cc(C(F)(F)F)ccc1N1CCCCC1)c1ccc(-c2ccccc2)cc1`, the call was inactive.

For `Cc1ccc(NC(=O)NC2(C(=O)N3CCNCC3)CCCCC2)cc1`, the compound was classed as inactive.

`O=S(=O)(Nc1cc(C(F)(F)F)ccc1N1CCCCC1)c1ccc(C(F)(F)F)cc1`: the outcome was inactive.

With `COc1ccc(C(=O)O)cc1S(=O)(=O)Nc1cccc(N2CCCCC2)c1C(F)(F)F`, the result was inactive.

Turning to `COc1ccc(C(=O)Nc2ccccc2N2CCCCC2)cc1S(=O)(=O)O`, the compound was classed as inactive.

On to `O=S(=O)(Nc1cc(C(F)(F)F)ccc1N1CCCCC1)c1cc(Cl)cc(Cl)c1`, for which the compound was classed as inactive.

Regarding `COc1ccc(C(=O)Nc2cccc(C(F)(F)F)c2)cc1S(=O)(=O)O`, the compound was classed as inactive.

Take `CC(=O)N1CCN(C(=O)C2(NC(=O)Nc3ccccc3)CCCC2)CC1`: the result was inactive.

For `O=S(=O)(O)c1ccc(N2N=C(c3ccccc3)CC2c2ccccc2)cc1` (stereo unspecified), the compound was called inactive.

Turning to `O=S(=O)(Nc1cc(C(F)(F)F)ccc1N1CCCCC1)c1ccc(Br)cc1`, the call was inactive.

On to `O=[N+]([O-])c1ccc(S(=O)(=O)Nc2cc(C(F)(F)F)ccc2N2CCCCC2)c([N+](=O)[O-])c1`, for which the result was inactive.

For `CC(=O)N1CCN(C(=O)C2(NC(=O)Nc3ccc(F)cc3)CCCC2)CC1`, the compound was classed as inactive.

In the case of `COc1ccc(C(=O)Nc2cc(C)ccc2N2CCCCC2)cc1S(=O)(=O)O`, the call was inactive.

`CC(=O)N1CCN(C(=O)C(C)(C)NC(=O)Nc2ccc(C)cc2)CC1`: the compound was called inactive.

Take `O=C(Nc1cc(C(F)(F)F)ccc1N1CCCCC1)c1ccc(S(=O)(=O)O)cc1`: the outcome was inactive.
